# ANO1 block: TMEM16A chloride channel inhibitors, primary screen, cell-based, HTS; 310,000 tested, 1.2% active; HEK293 TMEM16A/YFP iodide influx fluorescence, ionomycin; AID 588511, 2011; Anoctamin-1 (Mus musculus), Q8BHY3; normalized B-score (activity score, 25-100; higher = stronger inhibition) at 10 µM;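 active means ratio plate-corrected score three or more library SD toward inhibition, starting fluorescence score within five deviations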;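 further: score derived from kinetic fluorescence span divided by baseline fluorescence per well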
# CHT PAM: CHT positive allosteric modulators, primary screen, cell-based, membrane potential dye, choline EC20; 310,000 tested, 0.49% active; AID 488977, 2010; CHT-expressing cells; stronger effect = higher value; LV-AA mutant CHT in HEK293 cells; High affinity choline transporter 1 (Homo sapiens), Q9GZV3; B-score at 10 µM;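 active means initial fluorescence not abnormally high and integrated response B-score, plate-corrected, over 3 SD above library mean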
# Target sequence (Q9GZV3 whole entry, looked up): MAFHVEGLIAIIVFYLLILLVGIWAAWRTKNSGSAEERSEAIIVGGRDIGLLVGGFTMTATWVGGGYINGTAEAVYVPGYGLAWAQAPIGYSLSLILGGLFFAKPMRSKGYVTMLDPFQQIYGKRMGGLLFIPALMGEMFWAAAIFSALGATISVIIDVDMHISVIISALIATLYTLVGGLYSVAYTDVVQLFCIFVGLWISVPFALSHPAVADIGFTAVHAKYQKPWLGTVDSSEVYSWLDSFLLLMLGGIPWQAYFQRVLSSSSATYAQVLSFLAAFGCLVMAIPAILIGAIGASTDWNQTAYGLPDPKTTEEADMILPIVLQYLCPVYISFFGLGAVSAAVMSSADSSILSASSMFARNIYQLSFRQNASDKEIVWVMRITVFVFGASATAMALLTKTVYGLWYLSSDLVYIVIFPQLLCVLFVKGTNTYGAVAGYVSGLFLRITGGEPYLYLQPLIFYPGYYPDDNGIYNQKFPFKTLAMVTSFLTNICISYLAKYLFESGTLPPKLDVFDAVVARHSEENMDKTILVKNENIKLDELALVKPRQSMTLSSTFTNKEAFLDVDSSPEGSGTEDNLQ
# HDAC3 inhib: HDAC3 deacetylase inhibitors, primary screen, biochemical, fluorescence, cell-free homogeneous. recombinant HDAC3, fluorogenic peptide/trypsin coupled. AID 2718, 2010. 320,000 tested, 0.15% active. inhibition, % at 8.3 µM; in the data active means inhibition above about 26%, passing the limit was not always enough; inconclusive means no clear call, values can overlap the other calls
# PHOSPHO1 inh: PubChem AID 1565; Phosphoethanolamine/phosphocholine phosphatase (Homo sapiens), Q8TCT1; recombinant PHOSPHO1, absorbance phosphatase assay; inhibition, % at 13.3 µM; 290,000 tested, 1.1% active; in the data active means inhibition above about 60%
# ANO1 activ: TMEM16A chloride channel activators or potentiators, primary screen, cell-based, HTS; HEK293 TMEM16A/YFP-H148Q/I152L, iodide quench fluorescence; stronger effect = lower value; AID 623877, 2012; B-score at 10 µM; Anoctamin-1 (Mus musculus), Q8BHY3; 340,000 tested, 0.3% active;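 active means fluorescence-ratio B-score plate-corrected deviation score at least 3 library SD below zero, with starting fluorescence score within 5 deviations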;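 further: channel opened by trigger with iodide after compound preincubation; score built on the fluorescence ratio of max minus min over baseline; more negative score means more quench and so TMEM16A activation or potentiation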
# CHT block: inhibitors of human choline transporter CHT; CHT-expressing cells, membrane potential dye, choline response; stronger effect = lower value; 310,000 tested, 0.86% active; B-score at 10 µM; High affinity choline transporter 1 (Homo sapiens), Q9GZV3; AID 488975, 2010;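 active means B-score over 3 SD under the library average, and starting fluorescence ratio not unusually high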;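 further: choline stimulus applied at its EC90 after an EC20 pre-addition; B-score computed on integrated fluorescence ratio after choline addition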
# * marks the source's active call; other numbers are inactive results; i = inactive; ? = inconclusive; . = no result given. In the library only some 3.2% were active in any assay of this set; here they are far more common.
SMILES,ANO1 block,CHT PAM,HDAC3 inhib,PHOSPHO1 inh,ANO1 activ,CHT block
CC1CCC/C(=C\Nc2ccc(O)cc2)C1=O (stereo not drawn),i,i,3,70*,i,i
CC(O)[C@H]1CNCCN1CCc1cccc(F)c1 (stereo partly drawn),i,i,1,.,-15*,i
COc1cc(C(=O)N(C)CCOc2ccccc2)ccc1OCC(=O)Nc1cccc(C(F)(F)F)c1,100*,i,-1,.,i,i
CCOc1ccc(-c2nc(S(=O)(=O)c3ccccc3)c(N3CCC(C(N)=O)CC3)o2)cc1,i,i,4,38,i,i
CC(C(=O)Nc1ccc(S(=O)(=O)N2CCOCC2)cc1)N(c1ccccc1)S(C)(=O)=O (stereo not drawn),i,i,-16,-39,-10*,i
COc1cccc(CN(C)C(=O)c2ccc(COc3ccc(Cl)cc3)cc2)c1OC,i,i,-1,-16,i,i
O=C(N/N=C/c1cccc([N+](=O)[O-])c1)c1ccc(Br)cc1,i,i,9,65*,i,i
COc1cc2c(cc1OC)CN(C(=O)COc1ccccc1[N+](=O)[O-])CC2,100*,i,-4,16,i,i
CC1(NC(=O)c2cc(S(=O)(=O)N3CCCCC3)ccc2Cl)CCS(=O)(=O)C1 (stereo not drawn),i,i,-6,2,i,i
CCOC(=O)C1(CCCc2ccccc2)CCN(C(=O)Cc2nonc2C)CC1,i,i,-1,23,-6.7*,i
CC(=O)C1=C(C)NC(SCC(=O)c2cc(Cl)ccc2Cl)=C(C#N)C1c1ccco1 (stereo not drawn),i,i,2,78*,i,i
CCOCCCNC(=O)CS(=O)(=O)Cc1nc(-c2cccc(OC)c2)oc1C,25*,i,9,-3,i,i
O=C(Cn1cc([N+](=O)[O-])cn1)N1CCc2ccccc2C1,i,i,6,61*,i,i
CCC(Sc1nc2ccccc2o1)C(=O)O (stereo not drawn),i,i,-3,-20,i,i
Cc1nn(C)c(C(=O)NC(=S)Nc2ccccc2Br)c1Cl,i,i,-2,-48,-6.7*,i
CCCCn1c(-c2cccnc2)n[nH]c1=S,i,i,-4,-10,i,i
COc1ccc(-c2nnc(SCC(=O)Nc3cc(C)on3)n2N)cc1OC,i,i,-1,75*,i,i
O=C(O)CSCC(=O)Nc1cc(C(F)(F)F)ccc1Cl,i,i,2,3,i,i
Cc1cc(C)c(C#N)c(N2CCN(c3ccc(F)cc3)CC2)n1,i,i,6,14,i,i
CNS(=O)(=O)c1cccc(C(=O)OCC(=O)NC(C)CCc2ccccc2)c1 (stereo not drawn),i,i,-1,31,i,i
COc1ccc(OC)c(C(c2nnnn2CCc2ccccc2)N2CCN(c3ccccc3)CC2)c1 (stereo not drawn),i,i,3,-8,-8.5*,i
CCOc1ccccc1/C=N/NC(=O)c1nnn(-c2nonc2N)c1CN1CCC(C)CC1,i,i,6,20,i,i
CC(=O)c1c(C)[nH]c(C(=O)CSc2ncnc3sc(-c4ccccc4)cc23)c1C,25*,i,5,-42,i,i
Cc1cc(N2CCN(S(=O)(=O)Cc3ccccc3)CC2)n2ncnc2n1,i,i,3,33,i,i
Cn1cnnc1SCC(=O)N1N=C2/C(=C/c3ccco3)CCCC2C1c1ccco1 (stereo not drawn),i,i,5,80*,i,i
SMILES,ANO1 block,CHT PAM,HDAC3 inhib,PHOSPHO1 inh,ANO1 activ,CHT block
Clc1ccc(-c2c[n+](Cc3ccc(Br)cc3)c3n2CCCCC3)cc1,i,i,1,8,i,i
Cn1c(N2CCN(c3ccccn3)CC2)nc2c1c(=O)n(Cc1ccccc1Cl)c(=O)n2C,i,i,-4,.,i,i
COc1cccc(C2=CC(c3ccc(N(C)C)cc3)n3nnnc3N2)c1 (stereo not drawn),i,i,-5,63*,i,i
Cn1c(=Nc2ccc(N3CCOCC3)cc2)ccc2ccccc21,i,i,5,96*,i,i
c1ccc(-c2nn3c(Cn4nnc5ccccc54)nnc3s2)cc1,i,i,7,69*,i,i
Cc1ccc(C(=O)n2cnnc2N)cc1,i,i,44*,-15,i,i
CCn1c(-c2ccc(OC)c(OC)c2)n[nH]c1=S,i,i,2,5,i,i
CC(C)OC(=O)CSc1nnc(-c2ccc(C(C)(C)C)cc2)n1N,i,i,6,67*,i,i
Cc1ccc(-n2c(-c3cccnc3)n[nH]c2=S)c(C)c1,i,i,?,60*,i,i
Cc1ccc(-c2nnc(Nc3ccc4c(c3)nc(C)n4C)c3ccccc23)cc1,i,i,0,23,i,i
O=C(CN1C(=O)NC2(CCCCCCC2)C1=O)NC1CCCc2ccccc21 (stereo not drawn),i,i,0,173*,i,i
N#C/C(=C/c1ccc([N+](=O)[O-])cc1)C(=O)Nc1ccccc1O,i,i,7,-5,i,i
Cc1cccc(-n2c(-c3ccoc3C)n[nH]c2=S)c1,i,i,5,9,i,i
CC(C)(C)c1ccc(C(=O)NC(=S)NNC(=O)COc2ccccc2)cc1,100*,i,7,-5,-4.6*,-5.1*
CCOc1cc(/C=C2\C(=N)N3N=C(C)SC3=NC2=O)ccc1OCCOc1cccc(OC)c1,i,i,-1,-29,i,i
CN(C)c1ccc(NC(=O)c2ccc3nsnc3c2)cc1,i,i,-6,74*,i,i
Cc1cccn2c(=O)c3cc(C#N)c(=N)n(CCN4CCOCC4)c3nc12,.,.,.,7,i,.
O=C(c1ccc(CSc2nc3ccncc3[nH]2)cc1)N1CCCCCC1,i,i,.,20,i,i
CCCCC(=O)NNC(=S)NC(=O)c1ccc([N+](=O)[O-])cc1,i,i,-3,61*,i,i
Cc1ccc(NC(=O)COc2ccccc2C#N)cc1S(=O)(=O)N1CCCCCC1,.,.,.,.,i,.
C/C=C/Cn1c(Br)nc2c1c(=O)[nH]c(=O)n2C,i,i,1,10,i,i
CCOC(=O)N1CCc2c(sc3c2c(=O)n(-c2ccc(CC)cc2)c(=O)n3CC(=O)NCC2CCCO2)C1 (stereo not drawn),i,i,-4,38,i,i
